40 compounds from PubChem BioAssay (NCI) can be followed below.

The panel holds about 83,000 compounds, 20% with a hit somewhere; the sample as a whole holds those more often.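 How to read the values: 0–100, growth inhibition (40 = 60% inhibited); 0, no net growth; -100 to 0, cell death (-40 = 40% of starting cells died; -100 = all dead).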 Unmarked numbers belong to inactive results. The source made the active and inactive calls.

The experiment concerns SK-MEL-5 melanoma. Description: NCI-60 one-dose screen, 48 h (100 = growth as untreated, 0 = no growth, -100 = all killed). The note with it: 10 µM unless noted. The protocol: Growth inhibition of the SK-MEL-5 human tumor cell line is measured as a screen for anti-cancer activity. Cells are grown in 96 well plates and exposed to the test compound for 48 hours. Compounds are tested at a single concentration, which is 10^-5 M for most compounds. The reported endpoint is percent growth (GI% or GIPRCNT), where numbers from 0 - 100% represent growth inhibition, and numbers from -100% - 0 represent cell death. For example, a value of 40 represents 60% growth inhibition. A value of 0 means no net growth occurred over the course of the experiment. A value of -40 indicates 40% of cells at the beginning of the experiment died by the end of the experiment. A value of -100 means all cells are dead at the end of the experiment.
NCI-60 Human Tumor Cell Lines Screen was performed using the standard one-dose NCI protocol, which is described in more detail at https://dtp.cancer.gov/discovery_development/nci-60/default.htm.
Compounds with GIPRCNT values below 10 were considered active. Activity score was based on GIPRCNT using the following formula: […]
Score is 0 for GIPRCNT values of 100 or above, 50 for GIPRCNT values of 0, and 100 for GIPRCNT values of -100.
Regarding `C#Cc1cccc(Nc2ncnc3cc(OCCOC)c(OCCOC)cc23)c1`, the growth was 77.1%.

For `C[C@@H](Oc1cc(C(=O)Nc2ccc(C(=O)N3CCN(C)CC3)cc2)nnc1N)c1c(Cl)ccc(F)c1Cl`, the growth was 36.8%.

On to `COc1cc2c(cc1OCCCCCCN1CCN(c3ncnc4ccccc34)CC1)N=CC1CCCN1C2=O` (stereo not given), for which the growth is -87.2% (active).

Consider `Cc1nc(NC(=O)N2CCC[C@H]2C(N)=O)sc1-c1ccnc(C(C)(C)C(F)(F)F)c1`, for which the growth is 61.8%.

In the case of `C=CC(=O)Nc1cccc(Nc2nc(Nc3ccc(N4CCN(C(C)=O)CC4)cc3OC)ncc2C(F)(F)F)c1`, the growth is 6.86% (active).

Take `Cc1cc(-c2cc(OC(=O)c3ccccc3)ccc2Cl)cc2nnc(Nc3ccc(OCCN4CCCC4)cc3)nc12`: the growth is 83.1%.

For the compound `CC1(C=O)NC(=O)NC1=O` (stereo not given), the growth is 102%.

As to `O=C(Nc1cccc([N+](=O)[O-])c1)c1ccc(Cl)c(Cl)c1`, the growth is 89.4%.

For `COC(=O)[C@H](Cc1ccc(O)cc1)NC(=O)[C@@H](OC)[C@@H]1Cc2cc3cc(OC4CC(OC5CC(O)C(O)C(C)O5)C(O)C(C)O4)c(C)c(O)c3c(O)c2C(=O)[C@H]1OC1CC(OC2CC(OC3CC(C)(O)C(O)C(C)O3)C(O)C(C)O2)C(O)C(C)O1` (stereo not given in full), the growth is -53.3% (active).

As to `C=CC(=O)N1CCC[C@@H](n2nc(-c3ccc(Oc4ccccc4)cc3)c3c(N)ncnc32)C1`, the growth was 56.1%.

As for `CCN1/C(=C/C=C/c2n(-c3ccccc3)c3ccc(-c4nc5ccccc5s4)cc3[n+]2CC)N(c2ccccc2)c2ccc(-c3nc4ccccc4s3)cc21`, the growth was -59.2% (active).

Take `COC(=O)CNC(=O)[C@@H](OC)[C@@H]1Cc2cc3cc(OC4CC(OC5CC(O)C(O)C(C)O5)C(O)C(C)O4)c(C)c(O)c3c(O)c2C(=O)[C@H]1OC1CC(OC2CC(OC3CC(C)(O)C(O)C(C)O3)C(O)C(C)O2)C(O)C(C)O1` (stereo not given in full): the growth is -44.6% (active).

Consider `O=C1/C(=C\c2cccc(OCCCCCOc3ccc(Cl)cc3)c2)N=C2SCCCN12`, for which the growth was -6.82% (active).

As for `O=C(Cn1c(=O)ccn(CCCCCCCCOc2ccc(Br)cc2)c1=O)Nc1ccc(Oc2ccc(Cl)cc2)cc1`, the growth is 28.7%.

Turning to `CC1(C)NC(=O)c2[nH]c3c(Cl)c(Cl)ccc3c2C1C#N` (stereo not given), the growth is 8.85% (active).

As for `Cc1cc(C(=O)Nc2cc(Oc3ccc4nc(NC(=O)C5CC5)cn4n3)ccc2C)n(C)n1`, the growth was 23.6%.

On to `COc1cc2c(cc1OCCCCCN1CCN(c3ncnc4ccccc34)CC1)N=CC1CCCN1C2=O` (stereo not given), for which the growth is -80.6% (active).

`CCc1nc2cc(/C=C/C(=O)NO)ccc2c(=O)n1CCc1ccc(F)cc1`: the growth is -37.8% (active).

`Cc1c(CN2CCN(C(=O)[C@H](C)O)CC2)sc2c(N3CCOCC3)nc(-c3cnc(N)nc3)nc12`: the growth was -36.3% (active).

As for `CCc1cnn2c(NCc3ccc[n+]([O-])c3)cc(N3CCCC[C@H]3CCO)nc12`, the growth was -40.2% (active).

Regarding `CCN(CC)CCNc1ccc(N=Nc2cnc3ccccc3c2)c2ccccc12`, the growth was -97.8% (active).

In the case of `C/C(=N\NC(=O)Cn1c(-c2ccc(S(C)(=O)=O)cc2)nc2ccccc21)c1ccc(Cl)cc1`, the growth is 91.7%.

As for `Nc1ncnc2c1ccn2-c1cccc(NC(=O)c2ccc(N3CCOCC3)c(C(F)(F)F)c2)c1`, the growth is 41.6%.

On to `COC(=O)[C@@H](C)CNS(=O)(=O)N(c1cc(C(F)(F)F)cc(C(F)(F)F)c1)C1CCN(Cc2ccc(F)cc2)CC1`, for which the growth was 29.9%.

Regarding `Clc1ccc(/C=C/c2cc(N3CCOCC3)c3cc(Cl)c(Cl)cc3n2)cc1`, the growth is 93.9%.

As to `CC(C)[C@@H]1CC[C@]2(CO2)[C@@H]2C(=O)OCC(C(=O)O)=C[C@H]21`, the growth is -42.8% (active).

`CC12O[C@H](C[C@@H](OC(=O)CCC(=O)O)[C@H]1O)n1c3ccccc3c3c4c(c5c6ccccc6n2c5c31)C(=O)NC4=O`: the growth is -19% (active).

Consider `Cc1cccc(NC(=O)[C@@H]2c3ccccc3C(=O)N(c3ccc(Cl)cc3)[C@H]2c2ccc(Cl)cc2)n1`, for which the growth was 33.1%.

Consider `CC(=Nc1ccccc1)C1=C(O)C(Cc2ccc(O)cc2)NC1=O` (stereo not given), for which the growth was -44% (active).

Turning to `O=C(Cc1ccc(/C=C/C(=O)c2ncc[nH]2)cc1)Nc1ccc(Br)cc1`, the growth is 54.8%.

On to `CNc1ncc2cc(-c3cc(NC(=O)NCCC(C)(C)C)c(F)cc3C)c(C)nc2n1`, for which the growth was 23.6%.

As for `Cc1ccc(NC(=O)NC(=O)CSc2nc3ccccc3nc2C)cc1`, the growth was 38.7%.

Turning to `COc1ccc2c(c1)cn1c3ccc(O)cc3nc(N)c21`, the growth is 17.8%.

Consider `Cc1ccc(-[n+]2c3cc(N)c(C)cc3nc3cc(C)c(Nc4ccccc4)cc32)cc1`, for which the growth was -100% (active).

On to `COC(=O)[C@@H](OC)[C@@H]1Cc2cc3cc(OC4CC(OC5CC(O)C(O)C(C)O5)C(O)C(C)O4)c(C)c(O)c3c(O)c2C(=O)[C@H]1OC1CC(OC2CC(OC3CC(C)(O)C(O)C(C)O3)C(O)C(C)O2)C(O)C(C)O1` (stereo not given in full), for which the growth was -69.5% (active).

Take `COc1ccc(-c2cnc(-c3ccc(Cl)cc3)[nH]2)cc1OC`: the growth was 97.4%.

Turning to `CC#CC(=O)N1CCC[C@H]1c1nc(-c2ccc(C(=O)Nc3ccccn3)cc2)c2c(N)nccn12`, the growth is 86.6%.

On to `Nc1nc(N)c2nc(-c3cccc(O)c3)c(-c3cccc(O)c3)nc2n1`, for which the growth was 89.1%.

Turning to `CCS(=O)(=O)N1CCN(c2ccc(Nc3ncc(C(N)=O)c(NC4CC4)n3)cc2)CC1`, the growth is 66.8%.

For `CCc1ccc(/C=C/c2ccc(O)c3ncccc23)[n+](C)c1`, the growth was 26.3%.
